Outcome and Potency data for 11 molecules are collected here from PubChem BioAssay (NCATS).

Results filed as inconclusive are left out. Some structures have more than one record in an assay (separate samples or runs), and their calls can disagree. The source made the active and inactive calls. Unless noted, the call rests on the fitted dose curve; in most records, active means well fitted curve in the direction sought with a large enough effect; inconclusive means small, poorly fitted or top-dose-only effect, or another doubt; inactive means no such curve, though single readings can be large; an effect the other way counts as inactive or inconclusive.

The target in assay [1] is ATP-dependent DNA helicase Q1 (Homo sapiens) (UniProt P46063). Briefly: qHTS Validation Assay for Inhibitors of RecQ-Like Dna Helicase 1 (RECQ1) (AID 2353). A digest of the protocol:
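RECQ1T1 50 nM; forked duplex (20 bp + 30-nt ss tails) 200 nM, ATP 2 mM final; pH 8.0, 2 mM MgCl2, 2.5 ug/ml poly(dI-dC); 15 min compound preincubation; discontinuous kinetic read over 2 h at RT.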
For orientation: Quantitative high-throughput screening tests each substance at several concentrations.

Assay [2] addresses RecQ-like DNA helicase BLM (Homo sapiens) (UniProt P54132). Put plainly: qHTS Validation Assay for Inhibitors of Bloom's syndrome helicase (BLM) (AID 2364). Further: potency means the concentration at half of the fitted maximal effect. A digest of the protocol: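 BLM 50 nM in 25 mM Tris-HCl pH 8.0, 5 mM NaCl, 2 mM MgCl2, 1 mM DTT, 0.01% Tween-20, 2.5 ug/ml poly(dI-dC); 15 min cpd preinc, RT. Start: 200 nM forked DNA + 2 mM ATP (final). TAMRA read, 2 reads 2 h apart.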

Assay [3] can be described thus: Cytometric Cell-Based qHTS for Inhibitors of the mTORC1 Signaling Pathway in MEF (Tsc2-/-, p53-/-) Cells (AID 2660).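 Further: Tsc2 and p53 null MEFs carrying empty vector with compound for 24 h; percent of cells above a phospho-rpS6 to PI ratio cutoff in each well; series mostly up to about 38 µM.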 A digest of the protocol: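 Percent of cells positive for normalized phospho-S6 staining is reported, with the cutoff set from rapamycin (7.5 nM) versus DMSO wells. Tsc2-/-, p53-/- MEFs received compound for 24 hrs.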
A short description of assay [4]: High Content Imaging Cell-Based qHTS for Inhibitors of the mTORC1 Signaling Pathway in MEF Cells (AID 2667).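 Further: Tsc2-/- p53-/- MEFs stably re-expressing wild-type Tsc2 exposed 24 h; series mostly up to about 38 µM.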 In outline:
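Fixed-cell imaging of phospho-S6 (Ser235/236, Alexa-488) after 24 hrs of compound treatment at 37 degree Celsius. Signal was normalized to Hoechst, and thresholds from the highest and lowest wells split cells into % active versus % non-active.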

Assay [5] in a line: Validation screen for inhibitors of Lassa infection (AID 463096; calls by dose curve).
Assay [6] concerns the target Ubiquitin carboxyl-terminal hydrolase 2 (Homo sapiens) (UniProt O75604). Put plainly: qHTS Validation Assay for Inhibitors of Ubiquitin-specific Protease USP2a Using CHOP2 as the Reporter (AID 463106). In outline:
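Inhibition is expressed relative to NEM as the full-inhibition control, with concentration-response curves classed by fit quality, magnitude and activity. Enzyme (USP2 core, 10nM) meets 25nM Ub-CHOP2 after compound preincubation; readings are taken at 60min.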

Assay [7] deals with Beta-2 adrenergic receptor (Homo sapiens) (UniProt P07550). Put plainly: qHTS validation assay of beta-arrestin-biased ligands of beta2-adrenergic receptor (AID 485366). In outline: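 Screening used a titration range of up to 46 microM in a beta-arrestin recruitment Tango luciferase assay. Cells in 1% FBS medium were treated 18 hr at 37 degrees C, and luminescence was normalized to %Activity.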
Sequence of Beta-2 adrenergic receptor (Homo sapiens) (P07550 whole entry, looked up): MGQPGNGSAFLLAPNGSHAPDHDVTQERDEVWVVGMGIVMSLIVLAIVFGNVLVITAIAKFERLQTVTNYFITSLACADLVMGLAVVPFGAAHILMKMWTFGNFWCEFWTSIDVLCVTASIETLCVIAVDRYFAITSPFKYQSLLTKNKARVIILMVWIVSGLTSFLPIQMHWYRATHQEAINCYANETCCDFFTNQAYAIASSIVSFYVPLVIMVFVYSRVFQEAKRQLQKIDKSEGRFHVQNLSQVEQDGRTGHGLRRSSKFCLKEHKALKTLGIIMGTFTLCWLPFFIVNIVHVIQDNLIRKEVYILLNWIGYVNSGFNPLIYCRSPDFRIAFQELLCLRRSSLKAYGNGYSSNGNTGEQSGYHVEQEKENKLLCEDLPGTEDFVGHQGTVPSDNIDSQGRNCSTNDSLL

A short description of assay [8]: Quantitative high throughput screen for delayed death inhibitors of the malarial parasite plastid, 96 hour incubation (AID 488745). Further: nearly all actives have a fitted effect of over 70% in size. Further: potency means the concentration at half of the fitted maximal effect. A digest of the protocol: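 Decreased firefly luciferase luminescence indicates inhibited growth of reporter-integrated P. falciparum after two generations (96 h, 37 C, 5% CO2). Infected erythrocytes at 0.1% parasitemia, 2% hematocrit, in Albumax-supplemented RPMI 1640.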

Assay [9] can be described thus: Quantitative high throughput screen for delayed death inhibitors of the malarial parasite plastid, 48 hour incubation (AID 488752). Further: nearly all actives have a fitted effect of over 65% in size. Further: potency means the concentration at half of the fitted maximal effect. A digest of the protocol:
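One-generation (48 h) growth assay: a decrease in luciferase signal from an integrated reporter in P. falciparum-infected red cells (0.1% parasitemia, 2% hematocrit) after compound exposure at 37 C indicates parasite inhibition.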

Assay [10] deals with Thioredoxin reductase 1, cytoplasmic (Rattus norvegicus) (UniProt O89049). Put plainly: qHTS Assay for Substrates of Mammalian Selenoprotein Thioredoxin Reductase 1 (TrxR1) (AID 488772).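 Further: series mostly up to about 57 µM; a drop in NADPH fluorescence below the no-compound background marks a TrxR1 substrate.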 In outline:
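In this dual-purpose format, potential substrates are identified from the first fluorescence read after selenite addition, not from the 8-minute delta. Rat enzyme is preincubated with NADPH and then with compound at ~22 deg C.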

Assay [11] shares this target. Put plainly: qHTS Assay for Inhibitors of Mammalian Selenoprotein Thioredoxin Reductase 1 (TrxR1) (AID 488773).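 Further: drop in NADPH fluorescence over an 8 min run after selenite addition; series mostly up to about 57 µM; nearly all actives have a fitted effect of over 40% in size.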 To be noted: Potency: inhibition. A digest of the protocol:
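Inhibition is scored from the loss of NADPH fluorescence between first and last reads of an 8-min kinetic run. Selenite (400 uM) was the substrate, added after 15 min compound preincubation at room temperature.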

The target in assay [12] is M-phase phosphoprotein 8 (Homo sapiens) (UniProt Q99549). Briefly: qHTS Validation Assay for Inhibitors for MPP8 Chromodomain Interactions with Methylated Histone Tails (AID 488949). Further: nearly all actives have a fitted effect of over 55% in size. Further: potency means the concentration at half of the fitted maximal effect. In outline:
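Chemiluminescent proximity assay: histidine-tag capture via nickel acceptor beads, biotin peptide via streptavidin donor beads. Protein and peptide each at 50 nM, pH 7.4, with 30 min incubations at room temperature for complex formation, compound exposure and bead binding.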

The target of assay [13] is Methanococcus maripaludis chaperonin (MmCpn) (UniProt Q6LX38). Briefly: High-Throughput Screening for Modulators of Cytosolic Chaperonin Activity: MmCpn Primary Screen (AID 488978). In outline: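 HTRF readout (320 nm excitation, 590/665 nm emission) of ADP generated by 50 nM MmCpn hydrolysing 30 uM ATP during 10 min at 37C; compound preincubated 5 min RT.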
Assay [14] addresses Transient receptor potential cation channel subfamily V member 1 (Homo sapiens) (UniProt Q8NER1). Put plainly: HTS Assay for Compounds that Act as Enhancers of the Vanilloid Receptor 1 (AID 488979). A digest of the protocol:
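TRPV1-expressing cells loaded with Fluo-8 calcium dye; compounds added and calcium influx read kinetically for 3 min (agonist phase), then capsaicin at EC20 added and read 2 min more for enhancement. Fluorescence ex 480/em 520 nm.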

A short description of assay [15]: Validation screen for small molecules that induce DNA re-replication in MCF 10A normal breast cells (AID 463097). Further: nearly all actives have a fitted effect of over 60% in size. A digest of the protocol:
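Following 48 hr compound incubation (37 C, 5% CO2), MCF 10A cells receive Hoechst for 40 min at 37 C. Nuclei are then scanned (excitation 405 nm, emission 500-530 nm) for total fluorescence intensity.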

In assay [16] the target is Flap endonuclease 1 (Homo sapiens) (UniProt P39748). Put plainly: qHTS Validation Assay for the Inhibitors of Human Flap endonuclease 1 (FEN1) (AID 488816). Further: potency means the concentration at half of the fitted maximal effect. In outline:
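Steps: add FEN1 (10 nM reagent) or buffer only; pin compounds; hold 15 min at room temperature; start with substrate, 50 nM final; read at 0 and 15 min; correct, normalize and fit a four-parameter Hill curve.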

For assay [17], the target named is Chromobox protein homolog 1 (Homo sapiens) (UniProt P83916). Put plainly: qHTS Validation Assay for Inhibitors of HP1-beta Chromodomain Interactions with Methylated Histone Tails (AID 488953). Further: nearly all actives have a fitted effect of over 50% in size. Further: potency means the concentration at half of the fitted maximal effect. In outline: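 AlphaScreen proximity signal from streptavidin donor and nickel chelate acceptor beads (final 10 ug/mL) after 30 min dark incubation. Compounds had 30 min at room temperature with preformed complex of 50 nM HP1-beta and 50 nM b-H3(1-18)K9me3 in PBS pH 7.4 with 0.01% Tween-20.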
Sequence of Chromobox protein homolog 1 (Homo sapiens) (P83916 whole entry, looked up): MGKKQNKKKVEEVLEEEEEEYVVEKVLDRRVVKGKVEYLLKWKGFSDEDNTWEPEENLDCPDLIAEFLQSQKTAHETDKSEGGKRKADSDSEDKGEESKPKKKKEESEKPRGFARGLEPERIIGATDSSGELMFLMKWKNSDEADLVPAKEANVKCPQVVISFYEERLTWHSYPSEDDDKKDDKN

Assay [18] in a line: Cytometry Cell-Based qHTS for Inhibitors of the mTORC1 Signaling Pathway in MEF cells (AID 2668).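 Further: Tsc2-/- p53-/- mouse embryonic fibroblasts stably re-expressing wild-type Tsc2; percent cells positive for phospho-rpS6 Ser235/236 relative to propidium iodide stain; series mostly up to about 38 µM.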 A digest of the protocol: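 In MEFs grown in DMEM + 10% FBS, a 24 hrs compound exposure preceded imaging of phospho-rpS6 Ser235/236 by laser-scanning cytometry.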
The nature of assay [19]: qHTS Validation Assay to Find Inhibitors of Chronic Active B-Cell Receptor Signaling (AID 485345; active means well fitted curve in the direction sought with a large enough effect in the main read-out, with a control signal flat, not every such curve was filed as active). A digest of the protocol:
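TMD8 ABC-DLBCL cells with dox-inducible green luciferase–IκBα fusion and red native luciferase; compounds 46 uM–3 nM, 4 h at 37C with doxycycline in 0.5% FBS IMDM. Green/red ratio normalized to basal and 10 uM MG-132.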

The target of assay [20] is ATP-dependent 6-phosphofructokinase (Trypanosoma brucei brucei) (UniProt O15648). Put plainly: qHTS Validation Assay to Find Inhibitors of T. brucei phosphofructokinase (AID 485368). Further: potency means the concentration at half of the fitted maximal effect. In outline: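 PFK-generated ADP was measured after 45 min at room temperature using ADP-Glo. The reaction contained 0.5 mM F6P and 0.1 mM ATP.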
Sequence of ATP-dependent 6-phosphofructokinase (Trypanosoma brucei brucei) (O15648 whole entry, looked up): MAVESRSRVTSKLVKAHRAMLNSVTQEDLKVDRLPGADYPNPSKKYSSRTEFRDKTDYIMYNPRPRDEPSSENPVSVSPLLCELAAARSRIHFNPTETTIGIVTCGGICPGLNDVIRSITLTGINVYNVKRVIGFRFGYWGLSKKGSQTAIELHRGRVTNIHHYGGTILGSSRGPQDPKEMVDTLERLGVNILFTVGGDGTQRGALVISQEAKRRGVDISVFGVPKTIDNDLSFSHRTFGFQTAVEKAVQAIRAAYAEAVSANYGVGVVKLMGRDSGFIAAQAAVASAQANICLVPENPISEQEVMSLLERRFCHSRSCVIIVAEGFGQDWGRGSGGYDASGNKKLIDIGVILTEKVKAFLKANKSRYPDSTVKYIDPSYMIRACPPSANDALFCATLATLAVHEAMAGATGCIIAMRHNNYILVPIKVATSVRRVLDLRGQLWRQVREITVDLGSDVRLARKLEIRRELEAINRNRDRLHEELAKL

Sequence of Transient receptor potential cation channel subfamily V member 1 (Homo sapiens) (Q8NER1 whole entry, looked up): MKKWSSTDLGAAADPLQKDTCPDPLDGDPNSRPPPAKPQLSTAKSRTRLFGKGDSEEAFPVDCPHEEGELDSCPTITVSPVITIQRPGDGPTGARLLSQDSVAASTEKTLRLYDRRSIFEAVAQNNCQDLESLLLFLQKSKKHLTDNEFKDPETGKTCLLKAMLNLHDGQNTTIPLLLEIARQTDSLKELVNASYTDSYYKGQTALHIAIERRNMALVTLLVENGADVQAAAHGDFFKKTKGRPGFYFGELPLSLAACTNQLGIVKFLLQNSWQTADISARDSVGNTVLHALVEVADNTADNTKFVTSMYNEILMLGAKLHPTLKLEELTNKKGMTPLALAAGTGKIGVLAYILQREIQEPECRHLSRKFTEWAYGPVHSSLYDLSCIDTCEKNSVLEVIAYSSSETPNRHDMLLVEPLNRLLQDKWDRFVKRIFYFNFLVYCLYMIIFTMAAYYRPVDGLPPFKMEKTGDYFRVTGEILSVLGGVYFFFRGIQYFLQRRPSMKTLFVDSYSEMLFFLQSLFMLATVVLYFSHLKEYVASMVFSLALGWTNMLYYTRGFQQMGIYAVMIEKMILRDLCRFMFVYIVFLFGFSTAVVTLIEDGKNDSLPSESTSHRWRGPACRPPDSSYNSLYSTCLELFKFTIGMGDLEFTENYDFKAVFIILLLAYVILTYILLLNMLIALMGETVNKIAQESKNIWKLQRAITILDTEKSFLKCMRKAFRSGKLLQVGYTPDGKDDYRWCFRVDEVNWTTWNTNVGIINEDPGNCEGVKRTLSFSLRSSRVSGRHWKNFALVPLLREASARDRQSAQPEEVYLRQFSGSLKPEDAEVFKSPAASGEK
Sequence of RecQ-like DNA helicase BLM (Homo sapiens) (P54132 whole entry, looked up): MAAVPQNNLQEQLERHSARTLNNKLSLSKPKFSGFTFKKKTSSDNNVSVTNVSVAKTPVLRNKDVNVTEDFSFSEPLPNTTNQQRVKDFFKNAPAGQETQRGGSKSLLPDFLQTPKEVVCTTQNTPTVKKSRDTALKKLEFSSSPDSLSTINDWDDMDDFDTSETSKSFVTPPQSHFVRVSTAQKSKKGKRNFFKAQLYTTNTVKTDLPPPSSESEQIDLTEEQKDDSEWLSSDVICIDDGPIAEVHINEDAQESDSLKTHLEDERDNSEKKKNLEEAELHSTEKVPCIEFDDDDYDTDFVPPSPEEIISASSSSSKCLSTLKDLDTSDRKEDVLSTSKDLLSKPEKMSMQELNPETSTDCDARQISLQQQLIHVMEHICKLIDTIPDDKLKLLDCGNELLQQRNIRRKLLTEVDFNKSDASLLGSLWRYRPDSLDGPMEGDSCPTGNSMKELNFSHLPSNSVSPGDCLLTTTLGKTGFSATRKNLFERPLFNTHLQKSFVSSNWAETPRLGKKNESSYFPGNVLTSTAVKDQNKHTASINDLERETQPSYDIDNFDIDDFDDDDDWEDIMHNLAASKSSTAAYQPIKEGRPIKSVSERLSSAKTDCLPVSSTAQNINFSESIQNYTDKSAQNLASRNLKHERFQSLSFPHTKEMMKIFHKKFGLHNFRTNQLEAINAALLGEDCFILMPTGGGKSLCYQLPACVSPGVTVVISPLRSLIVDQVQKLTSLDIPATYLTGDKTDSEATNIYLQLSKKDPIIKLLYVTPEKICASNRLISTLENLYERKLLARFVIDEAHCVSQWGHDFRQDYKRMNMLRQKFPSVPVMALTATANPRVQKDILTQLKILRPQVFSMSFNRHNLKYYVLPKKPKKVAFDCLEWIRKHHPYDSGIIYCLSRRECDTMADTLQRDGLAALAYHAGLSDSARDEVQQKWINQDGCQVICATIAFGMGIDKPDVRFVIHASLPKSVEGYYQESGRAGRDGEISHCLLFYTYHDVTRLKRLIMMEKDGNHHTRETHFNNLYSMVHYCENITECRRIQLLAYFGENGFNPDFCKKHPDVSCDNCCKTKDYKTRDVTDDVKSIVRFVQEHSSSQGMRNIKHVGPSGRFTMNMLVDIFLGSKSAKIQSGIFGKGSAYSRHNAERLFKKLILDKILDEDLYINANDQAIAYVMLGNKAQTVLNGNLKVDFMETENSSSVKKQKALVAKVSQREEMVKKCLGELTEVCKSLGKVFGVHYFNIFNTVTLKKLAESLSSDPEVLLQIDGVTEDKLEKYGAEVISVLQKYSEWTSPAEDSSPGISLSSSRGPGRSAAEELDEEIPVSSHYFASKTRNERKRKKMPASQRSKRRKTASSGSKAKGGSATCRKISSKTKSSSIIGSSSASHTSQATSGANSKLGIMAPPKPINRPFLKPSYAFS
Sequence of Thioredoxin reductase 1, cytoplasmic (Rattus norvegicus) (O89049 whole entry, looked up): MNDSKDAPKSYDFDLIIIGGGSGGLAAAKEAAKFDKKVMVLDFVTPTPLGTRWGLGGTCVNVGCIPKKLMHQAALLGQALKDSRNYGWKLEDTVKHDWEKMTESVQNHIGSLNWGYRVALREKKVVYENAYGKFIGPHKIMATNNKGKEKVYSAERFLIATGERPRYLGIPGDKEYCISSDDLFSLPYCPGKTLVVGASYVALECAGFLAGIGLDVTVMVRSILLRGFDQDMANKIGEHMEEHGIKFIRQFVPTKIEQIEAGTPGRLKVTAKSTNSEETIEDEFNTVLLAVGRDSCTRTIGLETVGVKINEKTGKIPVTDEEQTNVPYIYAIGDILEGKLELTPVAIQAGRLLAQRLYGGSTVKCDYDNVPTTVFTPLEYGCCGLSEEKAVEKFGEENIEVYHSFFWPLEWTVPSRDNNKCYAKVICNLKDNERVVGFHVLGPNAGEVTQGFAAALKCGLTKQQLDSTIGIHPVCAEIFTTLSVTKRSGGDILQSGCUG
Sequence of Ubiquitin carboxyl-terminal hydrolase 2 (Homo sapiens) (O75604 whole entry, looked up): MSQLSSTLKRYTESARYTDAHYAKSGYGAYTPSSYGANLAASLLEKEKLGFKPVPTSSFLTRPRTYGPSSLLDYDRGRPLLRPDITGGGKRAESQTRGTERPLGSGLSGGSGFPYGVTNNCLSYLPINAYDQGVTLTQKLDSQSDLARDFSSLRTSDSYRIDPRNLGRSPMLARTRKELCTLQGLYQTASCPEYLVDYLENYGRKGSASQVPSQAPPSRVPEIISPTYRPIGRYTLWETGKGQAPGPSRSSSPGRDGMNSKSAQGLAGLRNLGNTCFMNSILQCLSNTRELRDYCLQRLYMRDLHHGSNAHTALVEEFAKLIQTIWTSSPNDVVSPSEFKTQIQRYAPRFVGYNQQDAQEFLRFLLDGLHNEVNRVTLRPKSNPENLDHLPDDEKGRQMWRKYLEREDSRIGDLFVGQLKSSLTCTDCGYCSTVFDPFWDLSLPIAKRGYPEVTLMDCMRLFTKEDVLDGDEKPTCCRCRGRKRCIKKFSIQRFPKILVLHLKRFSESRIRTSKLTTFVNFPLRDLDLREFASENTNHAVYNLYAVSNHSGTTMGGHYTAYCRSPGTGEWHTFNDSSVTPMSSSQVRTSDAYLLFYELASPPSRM
Sequence of Flap endonuclease 1 (Homo sapiens) (P39748 whole entry, looked up): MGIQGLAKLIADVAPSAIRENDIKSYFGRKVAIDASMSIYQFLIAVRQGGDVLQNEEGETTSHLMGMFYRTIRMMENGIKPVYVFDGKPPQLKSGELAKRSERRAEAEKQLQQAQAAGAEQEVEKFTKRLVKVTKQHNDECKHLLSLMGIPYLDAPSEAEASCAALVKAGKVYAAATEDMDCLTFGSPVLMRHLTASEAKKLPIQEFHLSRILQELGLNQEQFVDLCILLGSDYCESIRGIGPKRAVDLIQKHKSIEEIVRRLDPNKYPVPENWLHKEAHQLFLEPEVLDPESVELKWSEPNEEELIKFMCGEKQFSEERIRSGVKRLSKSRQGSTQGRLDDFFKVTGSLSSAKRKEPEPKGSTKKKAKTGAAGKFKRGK

With `O=c1[nH]c2ccccc2n1CCCN1CCC(n2c(=O)[nH]c3cc(Cl)ccc32)CC1`, the molecule was called inactive in assay [1], in assay [3], in [7], in assay [10], in [13] and in assay [14]. The Potency result in assay [2], in assay [4], in [5], in assay [6], in assay [11] and in assay [12] was “inactive” in each case. For the same molecule, the Potency in assay [8] is 1.17 µM (active); in assay [9], 10.4 µM (active).

`CC[N+](CC)(CC)CC`: the outcome in [1] and in assay [14] was inactive. In addition, the Potency entry in assay [2], in [5], in assay [15], in assay [16] and in [12] was “inactive” in each case. In [8], the Potency was 4.15 µM (active).

For `COc1ccc(Cc2nccc3cc(OC)c(OC)cc23)cc1OC`, the result in assay [1] and in assay [14] was inactive. In addition, the Potency entry in [5], in assay [15], in [8], in assay [9], in [16] and in assay [12] was “inactive” each time. The Potency in assay [17] is 0.006 µM (active).

Regarding `O=C1NCN(c2ccccc2)C12CCN(CC1COc3ccccc3O1)CC2` (stereo not drawn), the outcome in [1], in [3], in [19], in [7], in assay [10] and in assay [13] was inactive. Also, the outcome in assay [14] was inactive. The Potency result in [4], in assay [18], in assay [5], in assay [15], in assay [6] and in [20] was “inactive” in each case. For the same molecule, the Potency entry in [8], in [9], in assay [11], in [16] and in assay [12] was “inactive” throughout.

Consider `Clc1cccc(N2CCNCC2)c1`, for which the result in assay [1] and in assay [14] was inactive. Besides, the Potency result in assay [5], in assay [15], in assay [9] and in assay [12] was “inactive” in each case.

Take `NCC(O)c1ccc(O)cc1` (stereo not drawn): the molecule was classed as inactive in [1], in assay [3], in [19], in [7], in [10] and in assay [13]. For the same molecule, the result in assay [14] was inactive. For the same molecule, the Potency entry in [2], in assay [4], in [18], in assay [5], in assay [15] and in [6] was “inactive” each time. Also, the Potency result in assay [8], in [9], in assay [11], in assay [16], in assay [12] and in assay [17] was “inactive” throughout.

As to `COc1ccccc1N1CCNCC1`, the outcome in [1], in assay [3], in assay [19], in assay [7], in assay [10] and in assay [13] was inactive. For the same molecule, the result in [14] was inactive. Also, the Potency entry in assay [2], in assay [4], in assay [18], in assay [5], in assay [15] and in assay [6] was “inactive” in each case. Also, the Potency result in assay [8], in assay [9], in assay [16], in assay [12] and in assay [17] was “inactive” each time.

Regarding `CCC1(C2=NCCN2)Cc2ccccc2O1` (stereo not drawn), the molecule was classed as inactive in [1], in [3], in [19], in [7], in [10] and in [13]. Moreover, the result in [14] was inactive. Besides, the Potency result in [2], in [4], in [18], in assay [5], in assay [15] and in [6] was “inactive” each time. Further, the Potency result in assay [20], in assay [8], in assay [9], in assay [11], in [16] and in assay [12] was “inactive” each time. Further, the Potency result in [17] is “inactive”.

As for `CC(CCc1ccccc1)NC(C)C(O)c1ccc(O)cc1` (stereo not drawn), the call in [1], in assay [3], in [19], in [7], in [10] and in assay [13] was inactive. Moreover, the Potency entry in assay [4], in assay [18], in assay [5], in assay [15], in [6] and in assay [20] was “inactive” each time. For the same molecule, the Potency result in [8], in assay [9], in assay [11], in assay [16], in assay [12] and in [17] was “inactive” throughout.

On to `Cc1cccc(C)c1NC1=NCCCS1`, for which the call in assay [1], in [3], in assay [19], in assay [7], in [10] and in assay [13] was inactive. For the same molecule, the outcome in assay [14] was inactive. In addition, the Potency result in assay [4], in assay [18], in [5], in assay [15], in assay [6] and in assay [20] was “inactive” throughout. In addition, the Potency entry in assay [9], in assay [11], in assay [12] and in assay [17] was “inactive” throughout.

For the molecule `O=c1c(O)c(-c2ccc(O)c(O)c2)oc2cc(O)cc(O)c12`, the Potency is 28.2 µM (active) in assay [2]; 6.75 µM (active) in assay [20]; 10.4 µM (active) in assay [8]; 2.38 µM (active) in assay [16]; 39.8 µM (active) and inactive in [12]. Besides, the Potency entry in assay [5] is “inactive”.
